Source: PubChem (National Center for Advancing Translational Sciences (NCATS))
Sampled rows, rich in hits. Any-hit rate of the full collection: about 6.6%.
MCF10A rereplic: DNA re-replication induction in MCF 10a cells. MCF 10A DNA re-replication, Hoechst nuclear intensity, 48 h. Potency, µM (highest dose often 46.1 µM), for the others: at the top dose activity, positive = re-replication, actives largely listed as activators. actives 2.9% (n = 350,000); note: % of control where 0% means no effect; nearly all actives have a fitted effect of over 50% in size
RGS4 inh: inhibitors of human regulator of G protein signaling 4; P49798; Transcreener GDP fluorescence polarization, RGS4-accelerated GTP hydrolysis; Potency, µM (doses to about 114 µM), inactives show at the top dose activity change, negative = inhibition, most hits filed as inhibitors; actives 0.039% (n = 390,000); AID 504845; note: % is set by controls: 0 for no effect and ±100 for the full control effect; nearly all actives have a fitted effect of over 75% in size
Target sequence (P49798 whole entry, looked up): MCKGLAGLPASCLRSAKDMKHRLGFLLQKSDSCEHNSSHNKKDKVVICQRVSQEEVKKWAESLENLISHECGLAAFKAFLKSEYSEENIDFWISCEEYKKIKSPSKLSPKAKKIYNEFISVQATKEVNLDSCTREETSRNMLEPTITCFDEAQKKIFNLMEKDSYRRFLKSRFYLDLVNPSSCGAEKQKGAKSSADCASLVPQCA
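MLSMR compounds (23 nl, pin-transferred) preincubated 10 min at room temperature with a 500nM (2x) first reagent, then RGS4 at 900nM (2x) plus Transcreener GDP mix added; fluorescence polarization (620/688 nm) read before and after 90 min at 30 °C.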
SW480 rereplic: DNA re-replication induction in SW480 cells. actives 1.8% (n = 340,000). AID 624297. Potency, µM (highest dose often 46.1 µM), for inactives: top-dose re-replication activation, hits mostly activators. SW480 DNA re-replication, Hoechst DNA content imaging, 48 h; note: % of control where 0% means no effect; nearly all actives have a fitted effect of over 55% in size
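DNA re-replication was detected as more nuclei of elevated Hoechst intensity after 48 hr exposure to compound (23 nL pinned per well of 250 cells).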
KB-3-1 tox: kills parental KB-3-1 adenocarcinoma cells | KB-3-1 viability, CellTiter-Glo ATP luminescence, 72 h | Potency, µM (series often up to 46.1 µM), most hits filed as cytotoxic | actives 1.4% (n = 400,000); note: % is set by controls: 0 for no effect and ±100 for the full control effect; nearly all actives have a fitted effect of over 60% in size
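KB-3-1 cells, DMEM (no phenol red) + 10% FBS; compound by pin transfer, 72 h, 37 °C. Readout: CellTiter-Glo luminescence after 10 min. Data normalized, curve-fitted.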
PTAP TSG101 blk: blocks PTAP/TSG101 interaction to inhibit HIV-1 budding; Q99816; Fluorescence polarization, FITC-PTAP peptide / Tsg101 binding; Potency, µM (titrated, usually from 115 µM), for inactives: at the top dose activity change, negative = inhibition, most hits filed as inhibitors; 340,000 tested, under 10 active; active = well fitted inhibition curve with a large enough effect in the main read-out, with a control signal flat, not every such curve was filed as active; inconclusive = small, poorly fitted or top-dose-only effect, or effect the other way, or a change in a side signal; inactive = no such curve, though single readings can be large or run the other way; note: % of control where 0% means no effect
Target sequence (Q99816 whole entry, looked up): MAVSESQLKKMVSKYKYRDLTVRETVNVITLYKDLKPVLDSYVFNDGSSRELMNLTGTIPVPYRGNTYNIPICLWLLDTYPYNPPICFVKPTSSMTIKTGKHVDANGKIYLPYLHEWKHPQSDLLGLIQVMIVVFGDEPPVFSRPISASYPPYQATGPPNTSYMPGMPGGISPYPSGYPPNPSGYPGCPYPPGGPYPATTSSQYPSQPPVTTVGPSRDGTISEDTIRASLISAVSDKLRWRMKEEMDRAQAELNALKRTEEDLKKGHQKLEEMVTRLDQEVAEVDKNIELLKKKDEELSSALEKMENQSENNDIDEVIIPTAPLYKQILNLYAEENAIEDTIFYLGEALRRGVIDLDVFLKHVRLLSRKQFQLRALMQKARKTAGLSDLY
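Tsg101 binding domain (10 uM final) was mixed with compound and a FITC-labeled PTAP peptide (50 nM final) in HEPES pH 7.5 buffer with NaCl, Tween 20, EDTA and TCEP; fluorescence polarization was read after 20 min at r.t.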
KB-V1 MDR tox: KB-V1 MDR subline cytotoxicity | AID 1347076 | actives 3.4% (n = 400,000) | KB-V1 MDR cells viability, CellTiter-Glo, 72 h | Potency, µM (titrated, usually from 46.1 µM), hits mostly cytotoxic; note: % is set by controls: 0 for no effect and ±100 for the full control effect; nearly all actives have a fitted effect of over 60% in size
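Readout: CellTiter-Glo luminescence, 10 min after addition. Cells: KB-V1 MDR subline, 72 h at 37 degrees C with compound. Analysis: corrected, normalized data fitted to concentration-effect curves.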
* hit, by the source's call; i = inactive; ? = inconclusive; . = no result shown; ! = not active in a repeat; [ ] = another dose, or the depositor's remark. Unless noted, calls come from the whole dose curve; as a rule, active = well fitted curve in the direction sought with a large enough effect; inconclusive = small, poorly fitted or top-dose-only effect, or another doubt; inactive = no such curve, though single readings can be large; an effect the other way counts as inactive or inconclusive. Potency is the fitted concentration of half-maximal effect.

SMILES | MCF10A rereplic | RGS4 inh | SW480 rereplic | KB-3-1 tox | PTAP TSG101 blk | KB-V1 MDR tox
O=C(N/N=C/c1ccc(Cl)cc1)c1cc(-c2cccnc2)nc2ccccc12 | ? | -28% | 4.1µM* | 9.2µM* | 5% | 9.2µM*
C(=Nc1ccc(/C=C/c2ccnc3ccccc23)cc1)c1ccco1 | . | . | . | i | . | i
Cc1ccc(-n2c(=O)c3c(c4cc(C)ccc4n3C)n(CC(=O)Nc3ccc(F)cc3)c2=O)cc1 | . | 8% | . | i | . | ?
CCOC(=O)c1sc(Nc2nc3cc4c(cc3s2)OCO4)cc1C | ? | 1% | -7% | i | 0% | i
CCCCCCCCn1ccc(=N)cc1 | 0% | 4% | -2% | 5.8µM* | 1% | i
CC1(C(=O)NCc2cccs2)Cc2c(-c3ccc4c(c3)OCO4)ccnc2O1 (stereo not given) | . | . | . | 5.2µM* | . | ?
N#Cc1c(NCCN)nc(NCc2ccccc2)c2c1CCN(Cc1ccccc1)C2 | ? | -16% | 21µM* | i | -4% | i
Nc1cccc(/C=C2\C=Cc3ccccc32)c1 | . | . | . | i | . | i
Cc1ccccc1CN1C(=O)C(O)(CC(=O)c2ccncc2)c2ccccc21 (stereo not given) | ? | -40% | 16µM* | ? | -1% | ?
CC(=O)Nc1ccc(Nc2nc(-c3cc4ccccc4oc3=O)cs2)cc1 | ? | 16% | -10% | i | 0% | i
Cc1ccc(NC(=O)CSc2nc3ccccc3c(=O)n2CCCN2CCCCC2)cc1C | 15µM* | -14% | ? | ? | -1% | ?
Cc1cc(C)nc(NC(=O)/C=C/c2ccc(Cl)cc2Cl)c1 | ? | 12% | -31% | i | -3% | 9.2µM*
COc1ccc(NC(=O)c2nnn(Cc3cccc(F)c3)c2N)c(OC)c1 | ? | -7% | 7% | 6.5µM* | 1% | i
CCOc1ccc(C(=O)Nc2ccc(NC(=O)c3ccccc3)cc2)cc1Br | 1% | 28% | -38% | i | 3% | i
O=C(CSC1=Nc2ccccc2N=C(c2ccc(F)cc2)C1)Nc1cccc(C(F)(F)F)c1 | . | 6% | . | i | . | i
CC12CCC=CC1C(c1ccoc1)N(Cc1ccccc1)C2=O (stereo not given) | . | -12% | . | . | . | .
C=CCN1C(=O)C(O)(CC(=O)c2ccco2)c2cc(Br)ccc21 (stereo not given) | ? | -4% | 13µM* | i | -1% | ?
CN(C)c1ccc(NC(=O)CSc2nnc(-c3cccs3)n2Cc2ccco2)cc1 | 27% | -24% | 3% | ? | 0% | 7.3µM*
O=C(NCc1ccc(F)cc1)N1CCc2ccccc2C1 | -2% | -4% | -28% | i | 0% | i
CCOc1ccc(NC(=O)C2CCN(S(C)(=O)=O)CC2)cc1 | 0.92µM* | 21% | ? | i | -4% | ?
CCOC(=O)N1CCC(Nc2cc(C)nc3c(-c4ccccc4OC)c(C)nn23)CC1 | 1% | 35% | 7% | i | 3% | i
CCOc1ccc(C(C(=O)Nc2ccc(F)cc2)N(C(=O)Cn2nnc3ccccc32)C2CC2)cc1 (stereo not given) | 8% | 20% | ? | i | -3% | 23µM*
COc1ccc(OC)c(C2=NS(=O)(=O)N(C)C(C(=O)Nc3ccc(F)cc3F)=C2)c1 | 9% | -13%[56.9 µM] | 3% | i | -3% | 13µM*!
COc1ccc(C(C)=O)cc1CSc1nnc(-c2ccncc2)n1C | 1% | 30% | -16% | i | -3% | i
CC1=Nc2cc(C(=O)NC3CCC(C)CC3)ccc2Sc2c(C)ccc(C)c21 (stereo not given) | . | 25% | . | 0.52µM* | . | 0.26µM*
SMILES | MCF10A rereplic | RGS4 inh | SW480 rereplic | KB-3-1 tox | PTAP TSG101 blk | KB-V1 MDR tox
CCOc1ccc(C(=O)Nc2cc(-c3nc4ccccc4s3)ccc2OC)cc1 | . | -11% | . | ? | . | 7.3µM*
Cc1nn(Cc2ccc(C(=O)N3N=C(C(F)F)CC3(O)C(F)F)o2)c(C)c1[N+](=O)[O-] (stereo not given) | 3% | 4% | 0% | i | -6% | ?
COC(=O)CN1C(=O)[C@@H]2[C@H](C1=O)[C@@H]1CC(C(=O)OC)=C[C@@H](C(=O)OC)C3C1=C(C(=O)C31CCCCC1)[C@@H]2C (stereo not given in full) | . | 14% | . | . | . | .
CC(=O)OC1[C@H](Oc2c(O)c(C)c3c4c2[C@@H](C)CC[C@@H]4[C@@H](C)C[C@@H]3C=C(C)C)OC[C@@H](O)[C@@H]1O (stereo not given in full) | ? | 3% | -9% | i | -3% | i
COc1cccc(CNC(=O)CCc2c(C)nc3c(c2C)c(=O)n(C)c(=O)n3C)c1 | . | 19% | . | i | . | i
C=CCN(c1ccccc1OC)S(=O)(=O)c1cccc(C(=O)OC2CCOC2=O)c1 (stereo not given) | -27% | -4% | -1% | i | -1% | i
O=C(NNC(=O)c1ccccc1OCc1ccccc1)c1ccccc1O | 0% | -7% | ? | ? | -2% | i
Oc1ccc(C=NNC(=S)Nc2cccnc2)nc1 | ? | -42% | 13µM* | i | -5% | 3.7µM*
COC(=O)Cc1cc(=O)[nH]c(Nc2nc3ccccc3o2)n1 | 0% | -12% | -3% | i | -5% | i
CSCCC(NS(=O)(=O)c1ccc(C)cc1)C(=O)N1CCCCCCC1 (stereo not given) | -3% | 4% | -3% | i | -3% | 16µM*
Cc1ccc(/C=N/NC(=O)c2cc(C)oc2C)cc1 | ? | 11% | 4.6µM* | ? | -2% | ?
Cc1ccc(C)n1-c1nnc(N2CCCC(C(=O)NCc3ccc(F)cc3)C2)s1 (stereo not given) | . | -6% | . | i | . | i
Cc1ccc(N=Cc2cc3c(cc2O)OC(N)=C(C#N)C3c2ccccc2)cc1 (stereo not given) | 18µM* | -20% | ? | ? | 6% | i
CCC(C)NCCCCOc1ccc(Cl)cc1C (stereo not given) | ? | -10% | ? | i | -1% | 16µM*
Cc1c(C(=O)NC2CCN(Cc3ccccc3)C2)oc2c(Cl)cccc12 (stereo not given) | 16µM* | -18% | ? | i | 4% | i
N#C/C(=N\Nc1ccc(Cl)c(Cl)c1)C(=O)C1CC1 | ? | 3% | 1% | 16µM* | 5% | ?
COc1ccc(NC(=O)N(C)[C@H]2C[C@H]3c4[nH]c5ccc(-c6ccc7c(c6)OCO7)cc5c4CCN3C[C@H]2[C@H](C)O)cc1 | . | . | . | ? | . | i
